# From PubChem BioAssay (EPA / NIEHS)
# Inconclusive results are not listed. The source made the active and inactive calls. Rule for the calls, unless noted: active = hit-call score of the fitted dose curve at least 0.9, where 1 is the maximum; inactive = score below 0.9.
# Assays:
# [1] = read-out: Monokine induced gamma interferon (MIG), CXCL9 (gene 4283); test: BSK_3C_MIG: BioMAP Diversity Plus: 3C Assay for Monokine induced gamma interferon (MIG) Biomarker Activity (AID 2283021); conditions: primary human endothelial cells (HUVEC); actives raise or lower the signal;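 for AC50: MIG protein level measured by immunoassay in the treated endothelial cultures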
# In short: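 Read-out is ELISA detection of MIG on human umbilical vein endothelial cells, taken 24 h after dosing. Gain or loss of signal was scored relative to DMSO controls using bidirectional curve fitting.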
# [2] = molecular target: human Vitamin D Receptor (VDR), VDR (gene 7421) (UniProt P11473); test: ATG_VDR_TRANS: Attagene TRANS-FACTORIAL HepG2 Assay for human Vitamin D Receptor (VDR) (AID 2283022; active = hit-call score of the fitted dose curve at least 0.9, where 1 is the maximum)
# Chain of human Vitamin D Receptor (VDR), VDR (gene 7421) (P11473 whole entry, looked up, the tested form may be a part): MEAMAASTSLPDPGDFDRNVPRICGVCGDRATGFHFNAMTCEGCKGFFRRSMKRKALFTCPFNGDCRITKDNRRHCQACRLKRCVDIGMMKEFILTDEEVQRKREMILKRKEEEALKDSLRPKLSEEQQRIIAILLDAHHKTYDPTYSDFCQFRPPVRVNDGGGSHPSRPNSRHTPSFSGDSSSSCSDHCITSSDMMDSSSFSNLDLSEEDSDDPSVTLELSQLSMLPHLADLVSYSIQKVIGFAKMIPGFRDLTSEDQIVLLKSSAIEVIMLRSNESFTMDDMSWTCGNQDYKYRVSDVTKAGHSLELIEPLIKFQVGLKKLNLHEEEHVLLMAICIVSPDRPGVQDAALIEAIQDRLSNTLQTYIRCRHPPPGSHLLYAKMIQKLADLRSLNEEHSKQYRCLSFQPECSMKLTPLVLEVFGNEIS
# In short: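 Fluorescence of labelled reporter cDNA fragments, resolved by capillary electrophoresis, gives mRNA induction after 24 h treatment of HepG2 cells carrying transfected Gal4-fusion reporter units. Activity is fitted in the positive direction with DMSO as baseline.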
# [3] = BSK_3C_SRB: Viability Assessment in the BioMAP Diversity Plus: 3C Assay (AID 2283023); conditions: primary human endothelial cells (HUVEC);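 note: fitted both ways against DMSO so a hit may be signal rise or drop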
# In short: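 Cells were dosed with chemical, cultured 24 h, fixed with 10% TCA, stained with 0.1% SRB and read at 560 nm. Human umbilical vein endothelium was used; DMSO served as negative control and baseline.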
# [4] = read-out: Matrix Metallopeptidase 1 (MMP1), MMP1 (gene 4312); test: BSK_BE3C_MMP1: BioMAP Diversity Plus: BE3C Assay for Matrix Metallopeptidase 1 (MMP1) Biomarker Activity (AID 2283024); conditions: primary human bronchial epithelial cells; actives raise or lower the signal
# In short: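 Human bronchial epithelial cells (BE3C system) exposed to compound for 24 h; MMP1 then quantified by ELISA. Activity was fitted in both directions relative to DMSO.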
# [5] = BSK_3C_Vis: BioMAP Diversity Plus: 3C Assay for Morphology Visualization (AID 2283025); conditions: primary human endothelial cells (HUVEC);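 note: fitted both ways so gain or loss versus DMSO counts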;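 for AC50: light microscopy image of cell morphology used as background control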
# In short: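 Chemicals were added to primary human umbilical vein endothelium, cells were incubated 24 h, and morphology was then visualized by light microscopy. Gain or loss of signal was fitted bidirectionally relative to DMSO.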
# [6] = read-out: Pselectin, SELP (gene 6403); test: BSK_4H_Pselectin: BioMAP Diversity Plus: 4H Assay for Pselectin Biomarker Activity (AID 2283026); conditions: primary human endothelial cells (HUVEC); actives raise or lower the signal
# In short: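 ELISA read-out of P-selectin on human umbilical vein endothelium after 24 h of dosing. Values derive from bidirectional fitting relative to DMSO. Parallel SRB protein staining flagged overt cytotoxicity.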
# [7] = BSK_4H_SRB: Viability Assessment in the BioMAP Diversity Plus: 4H Assay (AID 2283027); conditions: primary human endothelial cells (HUVEC);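 note: cells exposed to compound for 24 h before staining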;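 for AC50: curves fitted both ways versus DMSO so AC50 may be loss or gain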
# In short: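 Human umbilical vein endothelial cells, 24 h after chemical dosing; total protein measured by 0.1% sulforhodamine B staining after 10% TCA fixation, read at 560 nm. Bidirectional fitting against DMSO.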
# [8] = read-out: Thrombomodulin, THBD (gene 7056); test: BSK_3C_Thrombomodulin: BioMAP Diversity Plus: 3C Assay for Thrombomodulin Biomarker Activity (AID 2283029); conditions: primary human endothelial cells (HUVEC); actives raise or lower the signal
# In short: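 Read-out is ELISA of thrombomodulin on human umbilical vein endothelium 24 h after chemical dosing. Gain or loss of signal is scored relative to DMSO. Overt cytotoxicity is checked in parallel cultures by sulforhodamine B staining.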
# [9] = read-out: Urokinase-type plasminogen activator receptor (uPAR), PLAUR (gene 5329); test: BSK_4H_uPAR: BioMAP Diversity Plus: 4H Assay for Urokinase-type plasminogen activator receptor (uPAR) Biomarker Activity (AID 2283030); conditions: primary human endothelial cells (HUVEC); actives raise or lower the signal
# In short: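 Chemicals are dosed onto human vascular endothelial primary cells (umbilical vein). After 24 h, uPAR is read by ELISA. Gain or loss of signal is fitted relative to DMSO.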
# [10] = read-out: Vascular endothelial growth factor receptor 2 (Homo sapiens) (UniProt P35968); test: BSK_4H_VEGFRII: BioMAP Diversity Plus: 4H Assay for Vascular endothelial growth factor receptor 2 (VEGFR2) Biomarker Activity (AID 2283031); conditions: primary human endothelial cells (HUVEC); actives raise or lower the signal;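 for AC50: cell-surface VEGFR2 protein level quantified by ELISA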
# In short: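 VEGFRII levels on human vascular endothelial primary cells were determined by ELISA at 24 hours post-dosing, with gain- or loss-of-signal fitted against DMSO controls.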
# [11] = read-out: Human Leukocyte Antigen - DR isotype (HLADR), HLA-DRA (gene 3122); test: BSK_BE3C_HLADR: BioMAP Diversity Plus: BE3C Assay for Human Leukocyte Antigen - DR isotype (HLADR) Biomarker Activity (AID 2283032); conditions: primary human bronchial epithelial cells; actives raise or lower the signal
# In short: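 ELISA read-out of HLA-DR on human lung bronchial epithelial primary cells, measured 24 h post-dosing. Both increases and decreases were scored relative to DMSO vehicle.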
# [12] = read-out: Vascular cell adhesion molecule 1 (VCAM1), VCAM1 (gene 7412); test: BSK_4H_VCAM1: BioMAP Diversity Plus: 4H Assay for Vascular cell adhesion molecule 1 (VCAM1) Biomarker Activity (AID 2283033); conditions: primary human endothelial cells (HUVEC); actives raise or lower the signal;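 for outcome: cell-surface VCAM-1 protein measured by ELISA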
# In short: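 ELISA read-out of VCAM-1 on human umbilical vein endothelium 24 hours after chemical dosing; gain or loss of signal was fitted relative to DMSO, with sulforhodamine B staining of parallel cultures flagging overt cytotoxicity.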
# [13] = read-out: Interferon-gamma inducible Protein 10 (IP10), CXCL10 (gene 3627); test: BSK_BE3C_IP10: BioMAP Diversity Plus: BE3C Assay for Interferon-gamma inducible Protein 10 (IP10) Biomarker Activity (AID 2283034); conditions: primary human bronchial epithelial cells; actives raise or lower the signal
# In short: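 Chemical is dosed onto human lung bronchial epithelial primary cells, cultures are incubated 24 h, and IP-10 is then quantified by ELISA. Gain or loss of signal is fitted in both directions relative to DMSO.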
# [14] = read-out: Monokine induced gamma interferon (MIG), CXCL9 (gene 4283); test: BSK_BE3C_MIG: BioMAP Diversity Plus: BE3C Assay for Monokine induced gamma interferon (MIG) Biomarker Activity (AID 2283035); conditions: primary human bronchial epithelial cells; actives raise or lower the signal;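 note: MIG protein measured by ELISA in BE3C cultures after 24 h of dosing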
# In short: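 Primary human bronchial epithelial cells treated for 24 h; MIG levels measured by ELISA, fitted bidirectionally versus DMSO. Parallel SRB total-protein staining assessed cytotoxicity.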
# [15] = read-out: Transforming growth factor beta 1 (TGFb1), TGFB1 (gene 7040); test: BSK_BE3C_TGFb1: BioMAP Diversity Plus: BE3C Assay for Transforming growth factor beta 1 (TGFb1) Biomarker Activity (AID 2283036;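 note: TGF-b1 protein level measured by ELISA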); conditions: primary human bronchial epithelial cells; actives raise or lower the signal
# In short: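 Primary human lung bronchial epithelial cells; compound exposure 24 h; TGF-b1 by ELISA; bidirectional fit, DMSO baseline. Parallel SRB total-protein staining for cytotoxicity.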
# [16] = read-out: Plasminogen activator inhibitor-1 (PAI1), SERPINE1 (gene 5054); test: BSK_BE3C_PAI1: BioMAP Diversity Plus: BE3C Assay for Plasminogen activator inhibitor-1 (PAI1) Biomarker Activity (AID 2283037); conditions: primary human bronchial epithelial cells; actives raise or lower the signal
# In short: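 Primary human lung bronchial epithelial cells; chemical dosing; 24 h; PAI-1 measured by ELISA; bidirectional fit referenced to DMSO as negative control.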
# [17] = read-out: urokinase plasminogen activator (uPA), PLAU (gene 5328); test: BSK_BE3C_uPA: BioMAP Diversity Plus: BE3C Assay for urokinase plasminogen activator (uPA) Biomarker Activity (AID 2283038); conditions: primary human bronchial epithelial cells; actives raise or lower the signal;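 for outcome: uPA protein level quantified by ELISA in cell cultures; uPA read one day after compound addition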
# In short: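 Measured by ELISA: uPA from human primary bronchial epithelial cells 24 h after chemical treatment. Values derive from bidirectional curve fitting with DMSO serving as negative control. Total protein by SRB staining in parallel wells flagged overt cytotoxicity.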
# [18] = read-out: Urokinase-type plasminogen activator receptor (uPAR), PLAUR (gene 5329); test: BSK_BE3C_uPAR: BioMAP Diversity Plus: BE3C Assay for Urokinase-type plasminogen activator receptor (uPAR) Biomarker Activity (AID 2283039); conditions: primary human bronchial epithelial cells; actives raise or lower the signal;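 for outcome: cells exposed to compound for one day before measurement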
# In short: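 Human bronchial epithelial primary cells; chemical exposure 24 h; uPAR by ELISA; bidirectional fit vs DMSO control.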
# [19] = read-out: Interleukin-6 (IL6), IL6 (gene 3569); test: BSK_CASM3C_IL6: BioMAP Diversity Plus: CASM3C Assay for Interleukin-6 (IL6) Biomarker Activity for (AID 2283040); conditions: primary human coronary artery smooth muscle cells; actives raise or lower the signal
# [20] = BSK_BE3C_SRB: Viability Assessment in the BioMAP Diversity Plus: BE3C Assay (AID 2283028); conditions: primary human bronchial epithelial cells;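 for AC50: fitted both ways so AC50 may mark signal gain or loss versus DMSO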
# In short: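 Overt cytotoxicity was assessed as total protein in confluent human primary bronchial epithelial cultures 24 h after chemical addition, using 0.1% sulforhodamine B staining read at 560 nm.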
smiles,measurement,setting,value
CN/C(=N\[N+](=O)[O-])NCc1cnc(Cl)s1,outcome,[1],inactive
same,outcome,[2],inactive
same,outcome,[3],inactive
same,outcome,[4],inactive
same,outcome,[5],inactive
same,outcome,[6],inactive
same,outcome,[7],inactive
same,outcome,[8],inactive
same,outcome,[9],inactive
same,outcome,[10],inactive
same,outcome,[11],inactive
same,outcome,[12],inactive
same,outcome,[13],inactive
same,outcome,[14],inactive
same,outcome,[15],inactive
same,outcome,[16],inactive
same,outcome,[17],inactive
same,outcome,[18],inactive
same,outcome,[19],inactive
CCC(C)n1c(=O)[nH]c(C)c(Br)c1=O (centres undefined),outcome,[1],inactive
same,outcome,[2],inactive
same,outcome,[3],inactive
same,outcome,[4],inactive
same,outcome,[6],inactive
same,outcome,[7],inactive
same,outcome,[8],inactive
same,outcome,[9],inactive
same,outcome,[10],inactive
same,outcome,[11],inactive
same,outcome,[12],inactive
same,outcome,[13],inactive
same,outcome,[14],inactive
same,outcome,[15],inactive
same,outcome,[16],inactive
same,outcome,[17],inactive
same,outcome,[18],inactive
same,outcome,[19],inactive
CCOc1cc(C(C)(C)C)ccc1C1COC(c2c(F)cccc2F)=N1 (centres undefined),AC50,[1],32.1 µM (active)
same,outcome,[2],inactive
same,AC50,[3],15.1 µM (active)
same,AC50,[4],10.3 µM (active)
same,AC50,[5],22 µM (active)
same,AC50,[6],22.2 µM (active)
same,AC50,[7],27.6 µM (active)
same,AC50,[20],20 µM (active)
same,outcome,[8],inactive
same,AC50,[9],33 µM (active)
same,AC50,[10],22.8 µM (active)
same,AC50,[11],14.3 µM (active)
same,AC50,[12],37.4 µM (active)
same,AC50,[13],16.3 µM (active)
same,outcome,[14],inactive
same,outcome,[15],inactive
same,AC50,[16],19 µM (active)
same,AC50,[17],20 µM (active)
same,AC50,[18],6.6 µM (active)
same,outcome,[19],inactive
C=CCOC(=O)C(C)(C)OC(=O)c1cc(-n2c(=O)cc(C(F)(F)F)n(C)c2=O)ccc1Cl,outcome,[1],inactive
same,outcome,[3],inactive
same,outcome,[4],inactive
same,outcome,[5],inactive
same,outcome,[6],inactive
same,outcome,[7],inactive
same,outcome,[20],inactive
same,AC50,[9],6.97 µM (active)
same,outcome,[10],inactive
same,outcome,[11],inactive
same,outcome,[12],inactive
same,outcome,[14],inactive
same,outcome,[15],inactive
same,outcome,[16],inactive
same,outcome,[17],inactive
same,outcome,[18],inactive
same,outcome,[19],inactive
CCN(CC)c1nc(C)cc(OP(=S)(OC)OC)n1,outcome,[1],inactive
same,outcome,[2],inactive
same,AC50,[3],29.4 µM (active)
same,AC50,[4],20 µM (active)
same,outcome,[6],inactive
same,outcome,[7],inactive
same,outcome,[8],inactive
same,outcome,[9],inactive
same,outcome,[10],inactive
same,AC50,[11],20 µM (active)
same,outcome,[12],inactive
same,outcome,[14],inactive
same,outcome,[15],inactive
same,outcome,[16],inactive
same,outcome,[17],inactive
same,outcome,[18],inactive
same,outcome,[19],inactive
COC(=O)N(C(=O)N1CO[C@@]2(C(=O)OC)Cc3cc(Cl)ccc3C2=N1)c1ccc(OC(F)(F)F)cc1,outcome,[1],inactive
same,outcome,[2],inactive
same,AC50,[3],3.97 µM (active)
same,outcome,[4],inactive
same,outcome,[5],inactive
same,AC50,[6],5.19 µM (active)
same,AC50,[7],7.13 µM (active)
same,outcome,[9],inactive
same,outcome,[10],inactive
same,AC50,[11],13.8 µM (active)
same,outcome,[12],inactive
same,AC50,[13],11 µM (active)
same,outcome,[14],inactive
same,outcome,[15],inactive
same,outcome,[16],inactive
same,outcome,[17],inactive
same,outcome,[18],inactive
same,outcome,[19],inactive
